# ± gives the standard deviation.
# Experiments:
# [1] = tested on: MILI (PIWIL2) piRISC loaded with piRNA #1 (26 nt); assay: pre-steady-state target cleavage rate (min^-1); guide: piRNA #1 5'p-UGAGGUAGUAGGUUGUAUAGUAUCCA; higher = faster piRNA-guided slicing of the target; conditions: auxiliary factor: 500 nM mouse GTSF1
# In short: (§1)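 The pre-steady-state cleavage rate came from a burst-and-steady-state fit to pooled data from three Cleave-'n-Seq trials, in which uncleaved targets were sequenced and normalised to depth and to weakly complementary targets. Each reaction held 0.1 nM transcribed, DNA-blocked target RNA library and 1 nM active affinity-purified piRISC carrying one synthetic guide, with or without 500 nM GTSF1 partner protein, in HEPES–potassium acetate buffer at 33 °C for 0–8 or 0–960 min. k3 was capped at 0.0001 min^-1.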
# [2] = tested on: EfPiwi piRISC loaded with piRNA #1 (26 nt); assay: pre-steady-state target cleavage rate (min^-1); auxiliary factor: 500 nM Ephydatia muelleri Gtsf1; guide: piRNA #1 5'p-UGAGGUAGUAGGUUGUAUAGUAUCCA; MIWI and MILI are mouse PIWI proteins and EfPiwi is from a freshwater sponge; tags in brackets are library labels; higher = faster piRNA-guided slicing of the target
# In short: as §1
Sequence,pre-steady-state target cleavage rate [1],pre-steady-state target cleavage rate [2]
GGAGACCAUACUAUACAACAUACUACCUCA,0.0769 ± 0.0092,0.00326 ± 0.0021
GGAGUGGAUACUAUACAACGUAGUACCUCA,0.0167 ± 0.0028,0.00292 ± 0.0011
GGAGUGGAUACUAUACAACGUACUACCUCA,0.0277 ± 0.0034,0.00682 ± 0.0022
GGAGUGGAUACUAUACAACCUACUAGCUCA,0.0481 ± 0.0088,0.00429 ± 0.0016
GGAGACGAUACUAUACUACCUACUACGUCA,0.138 ± 0.019,0.00262 ± 0.0017
GGAGUGGAUACUAUACAACAUACUACCUCA,0.0845 ± 0.0098,0.00987 ± 0.0037
GGAGUGGAUACUAUACAACCUAACUACCUCA,0.0255 ± 0.0041,0.00456 ± 0.0023
GGAGUGGAUACUAUUCAAGCUACUACCUCA,0.221 ± 0.013,0.0053 ± 0.0025
GGAGACCAUACUAACAACCUACUACCUCA,0.114 ± 0.019,0.00859 ± 0.0041
GGAGAGCAUACUAUACAAGCUACUACCUCA,0.22 ± 0.015,0.00318 ± 0.0023
GGAGUGGAUACUAUACAACCAACUACCUGA,0.00303 ± 0.0022,0.00303 ± 0.0013
GGAGACCUAUCUAUGCAACCUACUACCUCA,0.122 ± 0.014,0.00656 ± 0.0037
GGAGACGAUACUAUACAACCUACUCCUCA,0.0114 ± 0.0032,0.0048 ± 0.0022
GGAGACCAAACUAUACAACCUAGUACCUCA,0.0169 ± 0.0096,0.00518 ± 0.0029
GGAGAGGUUACUAUACAACCUACAACCUCA,0.0663 ± 0.015,0.00313 ± 0.0018
GGAGACGGUACUAUACAACCUACUACCUCA,0.187 ± 0.016,0.0154 ± 0.0059
GGAGACCUAACUAUACAACCUACUACCUCCA,0.123 ± 0.021,0.015 ± 0.0066
GGAGACCUAACUAUACAACCUACUCCCUCA,0.0941 ± 0.022,0.00341 ± 0.0031
GGAGACCUUACUAUACGACCUACUACCUCA,0.0683 ± 0.0088,0.016 ± 0.0076
GGAGUGGAUACUAUACAACCUACUACCUCG [g2:g26:cont:t1G],0.164 ± 0.011,0.0718 ± 0.025
GGAGACCUUAGUAUACAACCUACUACCUCA,0.0889 ± 0.0097,0.0563 ± 0.02
GGAGAGGAUACUAAACAACCUACAACCUCA,0.119 ± 0.014,0.00196 ± 0.0019
GGAGUCGAUACUAUACAACCUUCUACCUCA,0.00775 ± 0.0022,0.00622 ± 0.0028

Sequence,pre-steady-state target cleavage rate [1],pre-steady-state target cleavage rate [2]
GGAGACCAUACUAUACAUCCUACAACCUCA,0.208 ± 0.019,0.00248 ± 0.0024
GGAGACCUUACUAUACAACCUACUACGUCA,0.0741 ± 0.01,0.00584 ± 0.0027
GGAGACGAUACGUAUACAACCUACUACCUCA,0.107 ± 0.013,0.00952 ± 0.0048
GGAGAGGAUACUAUACAAGCUACUACCUCA,0.143 ± 0.014,0.00667 ± 0.003
GGAGACCAUACUAUACAACGUACAACCUCA,0.0214 ± 0.0035,0.00296 ± 0.0025
GGAGAGGAUACUAUACGACCUACUACCUCA,0.121 ± 0.0093,0.117 ± 0.05
GGAGACGAUACUAUACAACUUACUACCUCA,0.0232 ± 0.0039,0.0183 ± 0.0077
GGAGACCUAACUAUACAACCUACUACCUUA,0.12 ± 0.028,0.0211 ± 0.0092
GGAGACGAUACUAUACAACCUACCUACCUCA,0.131 ± 0.011,0.00485 ± 0.002
GGAGUGGAUACUAUAGAACCUACUACGUCA,0.0161 ± 0.0041,0.00205 ± 0.0016
GGAGUGGUUACUAUACAACCUACUACCUGA,0.0722 ± 0.01,0.00386 ± 0.0014
GGAGACGAGACUAUACAACCUACUACCUCA,0.214 ± 0.034,0.0942 ± 0.032
GGAGACCAUACAAUACAACCUACUACCUCA,0.189 ± 0.023,0.0108 ± 0.0032
GGAGACGAUACUAUUCAACCUACUACCUCA,0.202 ± 0.013,0.00923 ± 0.0038
GGAGAGCAUACUAUACAACCUUCUACCUCA,0.0105 ± 0.0032,0.00445 ± 0.0027
GGAGUGGAUACUAUACAACGUACUAGCUCA,0.0104 ± 0.0027,0.00412 ± 0.0023
GGAGAGGAUACUAUAACAACCUACUACCUCA,0.161 ± 0.012,0.0661 ± 0.025
GGAGUGGAUACUAUACAACCUUCUACCACA,0.00348 ± 0.0024,0.00272 ± 0.0016
GGAGACCAUACUAUACAACCUACUACCUCG [g2:g23:cont:t1G],0.195 ± 0.017,0.0177 ± 0.0074
GGAGACCUAACUAUACAAGCUACUACGUCA,0.152 ± 0.033,0.004 ± 0.0035
GGAGACCUAUCUACUACAACCUACUACCUCA,0.0541 ± 0.0097,0.00749 ± 0.0039
GGAGACGAUACAAUACAACCUACUACCACA,0.204 ± 0.019,0.00392 ± 0.0029
GGAGACCAUACUAUAACAACCUACUACCUCA,0.133 ± 0.012,0.00662 ± 0.0038

# Reference: the supplement of paper PMC10338343
